According to the supplement of paper PMC8728848:
The sample as a whole holds a higher share of the strongest signals than the screen did.

How the values were obtained:
Assay in all cases: glycan array binding signal (z-score within array); higher = stronger binding
Conditions in all cases: glycan notation: IUPAC condensed, linker removed
[1] = molecular target: Fuc(a1-2)Gal(b1-3)GalNAc(a1-3)[Fuc(a1-2)]Gal(b1-4)Glc
Procedure, shortened: (§1)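 The binding signal is a Z-score computed within each array and averaged over linkers. Arrays of the same protein sequence at different concentrations or buffers were also averaged together. Data originate from 3228 arrays in the Consortium for Functional Glycomics database, kept only where the protein sequence was available.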

[2] = molecular target: Fuc(a1-2)Gal(b1-3)GlcNAc(b1-3)Gal(b1-4)Glc
Procedure, shortened: as §1

[3] = molecular target: Fuc(a1-2)Gal(b1-4)Glc6S
Procedure, shortened: as §1

[4] = molecular target: Fuc(a1-2)[Gal(a1-3)]Gal(b1-4)[Fuc(a1-3)]GlcNAc
Procedure, shortened: as §1

[5] = molecular target: Fuc(a1-2)[GalNAc(a1-3)]Gal
Procedure, shortened: as §1

[6] = molecular target: Fuc(a1-2)[GalNAc(a1-3)]Gal(b1-4)GlcNAc(b1-3)Gal(b1-4)GlcNAc(b1-3)Gal(b1-4)GlcNAc
Procedure, shortened: as §1

[7] = molecular target: Fuc(a1-3)[Gal(b1-4)]GlcNAc(b1-3)GalNAc
Procedure, shortened: as §1

[8] = molecular target: Fuc(a1-3)[Gal3S(b1-4)]GlcNAc
Procedure, shortened: as §1

[9] = molecular target: Gal(b1-3)GalNAc(a1-3)[Fuc(a1-2)]Gal(b1-4)Glc
Procedure, shortened: as §1

[10] = molecular target: Gal(b1-3)GlcNAc(b1-6)Gal(b1-4)GlcNAc
Procedure, shortened: as §1

[11] = molecular target: Gal(b1-4)GlcNAc
Procedure, shortened: as §1

[12] = molecular target: Gal(b1-4)GlcNAc(b1-2)Man(a1-3)[Gal(b1-4)GlcNAc(b1-2)Man(a1-6)]Man(b1-4)GlcNAc(b1-4)GlcNAc
Procedure, shortened: as §1

[13] = molecular target: Gal(b1-4)GlcNAc(b1-3)Gal(b1-3)GlcNAc
Procedure, shortened: as §1

[14] = molecular target: Gal(b1-4)GlcNAc(b1-3)Gal(b1-4)[Fuc(a1-3)]GlcNAc(b1-3)Gal(b1-4)[Fuc(a1-3)]GlcNAc
Procedure, shortened: as §1

[15] = molecular target: Gal6S(b1-4)GlcNAc6S
Procedure, shortened: as §1

[16] = molecular target: GalNAc(b1-3)Gal
Procedure, shortened: as §1

[17] = molecular target: Glc(a1-4)Glc
Procedure, shortened: as §1

[18] = molecular target: GlcA(b1-3)GlcNAc
Procedure, shortened: as §1

[19] = molecular target: GlcNAc(b1-2)Man(a1-3)[GlcNAc(b1-2)Man(a1-6)]Man(b1-4)GlcNAc(b1-4)GlcNAc
Procedure, shortened: as §1

[20] = molecular target: GlcNAc(b1-2)[GlcNAc(b1-4)]Man(a1-3)[GlcNAc(b1-2)Man(a1-6)]Man(b1-4)GlcNAc(b1-4)GlcNAc
Procedure, shortened: as §1

[21] = molecular target: GlcNAc(b1-3)[GlcNAc(b1-4)][GlcNAc(b1-6)]GlcNAc
Procedure, shortened: as §1

[22] = molecular target: GlcNAc(b1-3)[GlcNAc(b1-6)]Gal(b1-4)GlcNAc
Procedure, shortened: as §1

[23] = molecular target: GlcNAc(b1-4)[GlcNAc(b1-6)]GalNAc
Procedure, shortened: as §1

[24] = molecular target: Neu5Ac(a2-3)Gal(b1-3)GalNAc6S
Procedure, shortened: as §1

[25] = molecular target: Neu5Ac(a2-3)Gal(b1-3)GlcNAc6S
Procedure, shortened: as §1

[26] = molecular target: Neu5Ac(a2-3)Gal(b1-3)[Fuc(a1-4)]GlcNAc(b1-3)Gal(b1-3)[Fuc(a1-4)]GlcNAc
Procedure, shortened: as §1

[27] = molecular target: Neu5Ac(a2-3)Gal(b1-3)[Neu5Ac(a2-6)]GalNAc
Procedure, shortened: as §1

[28] = molecular target: Neu5Ac(a2-3)Gal(b1-4)GlcNAc(b1-3)Gal(b1-4)[Fuc(a1-3)]GlcNAc
Procedure, shortened: as §1

[29] = molecular target: Neu5Ac(a2-6)Gal(b1-4)Glc
Procedure, shortened: as §1

[30] = molecular target: Neu5Ac(a2-6)GlcNAc(b1-4)GlcNAc
Procedure, shortened: as §1

[31] = molecular target: Neu5Ac(a2-3)Gal(b1-4)[Fuc(a1-3)]GlcNAc(b1-3)GalNAc
Procedure, shortened: as §1

[32] = molecular target: Neu5Ac(a2-3)GalNAc
Procedure, shortened: as §1

[33] = molecular target: Neu5Ac(a2-6)Gal
Procedure, shortened: as §1

[34] = molecular target: Neu5Ac(a2-8)Neu5Ac(a2-8)Neu5Ac(a2-8)Neu5Ac(a2-3)[GalNAc(b1-4)]Gal(b1-4)Glc
Procedure, shortened: as §1

Binder	glycan array binding signal (z-score) [1]	glycan array binding signal (z-score) [2]	glycan array binding signal (z-score) [3]	glycan array binding signal (z-score) [4]	glycan array binding signal (z-score) [5]	glycan array binding signal (z-score) [6]	glycan array binding signal (z-score) [7]	glycan array binding signal (z-score) [8]	glycan array binding signal (z-score) [9]	glycan array binding signal (z-score) [10]	glycan array binding signal (z-score) [11]	glycan array binding signal (z-score) [12]	glycan array binding signal (z-score) [13]	glycan array binding signal (z-score) [14]	glycan array binding signal (z-score) [15]	glycan array binding signal (z-score) [16]	glycan array binding signal (z-score) [17]	glycan array binding signal (z-score) [18]	glycan array binding signal (z-score) [19]	glycan array binding signal (z-score) [20]	glycan array binding signal (z-score) [21]	glycan array binding signal (z-score) [22]	glycan array binding signal (z-score) [23]	glycan array binding signal (z-score) [24]	glycan array binding signal (z-score) [25]	glycan array binding signal (z-score) [26]	glycan array binding signal (z-score) [27]	glycan array binding signal (z-score) [28]	glycan array binding signal (z-score) [29]	glycan array binding signal (z-score) [30]	glycan array binding signal (z-score) [31]	glycan array binding signal (z-score) [32]	glycan array binding signal (z-score) [33]	glycan array binding signal (z-score) [34]
SSL (Salmo salar) (protein) TGAKGAEEGVVPAETRNQCPTGWFQFGSRCFMFVETARSWPLAERHCVSLGANLASVHSSADDQFLQAIAGCKTGAFSTTWIGGFDAVQDRLWFWSDGSEFDYQNWAKGEPNNSGGREPCIVINWGDEYRWNDIKCGNSFPSVCSKRICEIQKN	-0.152	-0.096	-0.137	-0.154	-0.165	-0.178	-0.124	-0.17	-0.165	-0.163	-0.154	-0.167	-0.174	-0.175	-0.162	-0.143	2.63	4.35	3.12	6.65	11.7	6.68	8.49	-0.18	-0.167	-0.086	-0.153	-0.179	-0.158	0.202				
Flo10 (Saccharomyces cerevisiae), P36170 (protein) MPVAARYIFLTGLFLLSVANVALGTTEACLPAGEKKNGMTINFYQYSLKDSSTYSNPSYMAYGYADAEKLGSVSGQTKLSIDYSIPCNGASDTCACSDDDATEYSASQVVPVKRGVKLCSDNTTLSSKTEKRENDDCDQGAAYWSSDLFGFYTTPTNVTVEMTGYFLPPKTGTYTFGFATVDDSAILSVGGNVAFECCKQEQPPITSTDFTINGIKPWNADAPTDIKGSTYMYAGYYYPIKIVYSNAVSWGTLPVSVVLPDGTEVNDDFEGYVFSFDDNATQAHCSVPNPAEHARTCVSSATSSWSSSEVCTECTETESTSYVTPYVTSSSWSSSEVCTECTETESTSTSTPYVTSSSSSSSEVCTECTETESTSYVTPYVSSSTAAANYTSSFSSSSEVCTECTETESTSTSTPYVTSSSWSSSEVCTECTETESTSYVTPYVSSSTAAANYTSSFSSSSEVCTECTETESTSTSTPYVTSSSSSSSEVCTECTETESTSYVTPYVSSSTAAANYTSSFSSSSEVCTECTETESTSTSTPYVTSSSWSSSEVCTECTETESTSYVTPYVSSSTAAANYTSSFSSSSEVCTECTETESTSTSTPYATSSTGTATSFTASTSNTMTSLVQTDTTVSFSLSSTVSEHTNAPTSSVESNASTFISSNKGSVKSYVTSSIHSITPMYPSNQTVTSSSVVSTPITSESSESSASVTILPSTITSEFKPSTMKTKVVSISSSPTNLITSYDTTSKDSTVGSSTSSVSLISSISLPSSYSASSEQIFHSSIVSSNGQALTSFSSTKVSSSESSESHRTSPTTSSESGIKSSGVEIESTSTSSFSFHETSTASTSVQISSQFVTPSSPISTVAPRSTGLNSQTESTNSSKETMSSENSASVMPSSSATSPKTGKVTSDETSSGFSRDRTTVYRMTSETPSTNEQTTLITVSSCESNSCSNTVSSAVVSTATTTINGITTEYTTWCPLSATELTTVSKLESEEKTTLITVTSCESGVCSETASPAIVSTATATVNDVVTVYSTWSPQATNKLAVSSDIENSASKASFVSEAAETKSISRNNNFVPTSGTTSIETHTTTTSNASENSDNVSASEAVSSKSVTNPVLISVSQQPRGTPASSMIGSSTASLEMSSYLGIANHLLTNSGISIFIASLLLAIV																															-0.323	-0.639	5.85	0.14
